From the supplement of paper PMC9694430
Counter-ions that a name gives are not always drawn.

Tests used:
Assay in all cases: thermal shift delta Tm vs DMSO control; higher = stronger stabilization (binding)
Conditions in all cases: 12.5 µM; protein concentration 2 µM
[1] = system: LOC_OS01G01410-cb001
Summary of the method: (§1)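 Heating from 25°C to 95°C at 0.05°C/s, fluorescence was recorded for 19.5 μl wells of 2 μM E. coli-expressed, purified rice kinase domain in 100 mM potassium phosphate pH 7.5, 150 mM NaCl, 10% glycerol and 5 × SYPRO Orange with compound in DMSO. Boltzmann fits gave melting temperatures for this differential scanning fluorimetry assay. The shift reported is the mean of three replicates against the DMSO-only protein.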

[2] = system: LOC_OS01G02750-cb003
Summary of the method: as §1

[3] = system: LOC_OS01G10900-cb004
Summary of the method: as §1

[4] = system: LOC_OS01G13800-cb001
Summary of the method: as §1

[5] = system: LOC_OS01G14860-cb001
Summary of the method: as §1

[6] = system: LOC_OS01G21960-cb002
Summary of the method: as §1

[7] = system: LOC_OS01G39600-cb002
Summary of the method: as §1

[8] = system: LOC_OS01G48390-cb002
Summary of the method: as §1

[9] = system: LOC_OS01G51400-cb002
Summary of the method: as §1

[10] = system: T1, LOC_OS01G52050-cb004
T1 sequence (whole entry): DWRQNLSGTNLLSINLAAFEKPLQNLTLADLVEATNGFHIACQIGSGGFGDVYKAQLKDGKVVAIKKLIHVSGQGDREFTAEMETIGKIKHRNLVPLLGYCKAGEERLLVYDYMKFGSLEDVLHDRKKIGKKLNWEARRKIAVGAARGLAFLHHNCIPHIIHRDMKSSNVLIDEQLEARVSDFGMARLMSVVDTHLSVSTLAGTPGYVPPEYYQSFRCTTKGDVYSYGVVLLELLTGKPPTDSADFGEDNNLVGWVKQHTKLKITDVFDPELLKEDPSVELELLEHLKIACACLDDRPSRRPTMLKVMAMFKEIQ
Summary of the method: as §1
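Also: purified Escherichia coli-expressed rice kinase domain construct.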

Compound	thermal shift delta Tm [1]	thermal shift delta Tm [2]	thermal shift delta Tm [3]	thermal shift delta Tm [4]	thermal shift delta Tm [5]	thermal shift delta Tm [6]	thermal shift delta Tm [7]	thermal shift delta Tm [8]	thermal shift delta Tm [9]	thermal shift delta Tm [10]
c1nc2c(NC3CCCCC3)nc(Nc3ccc(N4CCOCC4)cc3)nc2[nH]1 [Reversine]	5.03 °C	0.7 °C	0.47 °C	0.43 °C	2.02 °C	2.54 °C	5.31 °C	-0.29 °C	1.66 °C	5.54 °C
O=C1c2ccc(Nc3ccc(F)cc3F)cc2CCc2ccc(OC[C@H](O)CO)cc21 [Skepinone-L]	0.24 °C	1.29 °C	1.14 °C	-0.71 °C	0.36 °C	0.57 °C	-1.35 °C	0.21 °C	-0.11 °C	0.04 °C
CN(C)S(=O)(=O)c1ccc2c(c1)/C(=C/c1cc3c([nH]1)CCCC3)C(=O)N2	0 °C	6.57 °C	2.65 °C	1.7 °C	1.95 °C	3.86 °C	3.22 °C	2.42 °C	3.07 °C	13 °C
CN(C)C/C=C/C(=O)Nc1ccc(C(=O)Nc2cccc(Nc3ncc(Cl)c(-c4c[nH]c5ccccc45)n3)c2)cc1	4.03 °C	6.62 °C	0.47 °C	1.95 °C	7.28 °C	4.75 °C	2.35 °C	3.99 °C	1.75 °C	9.77 °C
CCOc1ccn(-c2ccc(F)cc2)c(=O)c1C(=O)Nc1ccc(Oc2ccnc(N)c2Cl)c(F)c1	0.18 °C	1.95 °C	0.48 °C	0.21 °C	3.61 °C	0.65 °C	-0.36 °C	2.33 °C	0.21 °C	0.98 °C
O=c1sn(-c2cccc3ccccc23)c(=O)n1Cc1ccccc1 [Tideglusib]	0.61 °C	-1.04 °C	-0.23 °C	0.16 °C	0.15 °C	0.39 °C	1.37 °C	0.44 °C	0.24 °C	0.37 °C
CN1CC[C@H](c2c(O)cc(O)c3c(=O)cc(-c4ccccc4Cl)oc23)[C@H](O)C1 [Flavopiridol HCl]	0.19 °C	0.76 °C	0.17 °C	0.42 °C	4.95 °C	1.89 °C	1.02 °C	0.58 °C	0.54 °C	1.03 °C
O=C(NOCC1CC1)c1ccc(F)c(F)c1Nc1ccc(I)cc1Cl	1.01 °C	11.3 °C	1.62 °C	0.71 °C	1.37 °C	1.16 °C	1.41 °C	1.28 °C	0.54 °C	2.25 °C
Cc1cc([C@@H](C)Nc2ccccc2C(=O)O)c2nc(N3CCOCC3)cc(=O)n2c1	0.29 °C	1.55 °C	0.27 °C	0.31 °C	0.56 °C	1.03 °C	0.03 °C	0.29 °C	0.07 °C	0.43 °C
Nc1cc(C(F)(F)F)c(-c2cc(N3CCOCC3)nc(N3CCOCC3)n2)cn1 [Buparlisib (BKM120, NVP-BKM120)]	0.58 °C	0.22 °C	0.31 °C	0.04 °C	0.19 °C	0.6 °C	0.55 °C	0.7 °C	0.92 °C	0.06 °C
COc1ccc(CC(=O)Nc2nc3c(s2)CCc2ccccc2-3)cc1OC	0.68 °C	1.06 °C	0.85 °C	0.28 °C	0.9 °C	0.69 °C	0.43 °C	1.55 °C	-0.32 °C	2.89 °C
CN1CCN(c2ccc3nc(-c4c(N)c5c(F)cccc5[nH]c4=O)[nH]c3c2)CC1 [Dovitinib (TKI258) Lactate]	5.96 °C	2.78 °C	4.81 °C	1.06 °C	2.06 °C	3.87 °C	4.79 °C	3.22 °C	1.02 °C	6.95 °C
CC(C)(C)c1cc(NC(=O)Nc2ccc(Oc3ccnc4[nH]c(=O)cnc34)cc2F)n(-c2ccccc2)n1	-0.24 °C	1.82 °C	0.63 °C	0.95 °C	6.67 °C	0.63 °C	0.19 °C	0.23 °C	0.46 °C	0.84 °C
NCC(=O)Nc1ccc(-n2nc(C(F)(F)F)cc2-c2ccc3c(ccc4ccccc43)c2)cc1	1.11 °C	6.14 °C	0.31 °C	-0.76 °C	-0.8 °C	0.55 °C	2.28 °C	0.79 °C	-0.21 °C	2.4 °C
CC(C)c1cnn2c(NCc3ccccc3)cc(NCCCCCCN)nc12	0.34 °C	0.13 °C	0.11 °C	-0.23 °C	0.11 °C	0.56 °C	-0.29 °C	0.09 °C	-0.21 °C	0.18 °C
CNC(=O)c1cc(Oc2ccc(NC(=O)Nc3ccc(Cl)c(C(F)(F)F)c3)cc2)ccn1 [Sorafenib Tosylate]	2.14 °C	5.21 °C	1.97 °C	1.97 °C	5.9 °C	2.13 °C	2.03 °C	2.56 °C	1.31 °C	5.16 °C
Cc1n[nH]c2ncc(C(=O)N3CCC[C@H]3c3ccc(Cl)cc3)cc12	0.63 °C	0.98 °C	0.41 °C	0.18 °C	4.68 °C	0.38 °C	0.88 °C	0.19 °C	0.21 °C	3.46 °C
Nc1ccc(-c2ccc3ncc4ccc(=O)n(-c5cccc(C(F)(F)F)c5)c4c3c2)cn1 [Torin 2]	1.14 °C	1.23 °C	-0.05 °C	-0.87 °C	2.07 °C	1.41 °C	0.74 °C	0.94 °C	0.41 °C	0.7 °C
C=CC(=O)Nc1cccc(Nc2nc(Nc3ccc(N4CCN(C(C)=O)CC4)cc3OC)ncc2C(F)(F)F)c1 [Rociletinib (CO-1686, AVL-301)]	1.11 °C	-0.18 °C	-0.01 °C	-0.38 °C	0.68 °C	0.5 °C	-0.84 °C	1.8 °C	0.49 °C	0.58 °C
CCNC(=O)Nc1ccc(-c2nc(N3CCOC[C@@H]3C)c3c(n2)C(C)(C)S(=O)(=O)C3)cc1	0.67 °C	1.05 °C	0.47 °C	0.09 °C	0.6 °C	0.34 °C	-0.26 °C	-0.02 °C	0.22 °C	3.06 °C
Cc1nc(N)sc1-c1ccnc(Nc2ccc(N3CCOCC3)cc2)n1	5.75 °C	10.4 °C	1.74 °C	0.29 °C	2.6 °C	2.06 °C	3.24 °C	2.34 °C	0.68 °C	6.52 °C
